Source: PubChem
Compounds with a hit are over-represented: about 3.1% of the library has one in this group of screens.
DENV2 CPE rescue: inhibitors of DENV2 cytopathic effect, primary screen, cell-based, plate reader, single concentration | CPE inhibition, % at 9.99 µM | hit rate 1.7% among 350,000 | AID 651640, 2012 | DENV2-infected cells, cytopathic effect rescue; in the data active means CPE inhibition above about 20%, passing the limit was not always enough; tested in BHK-21 cells;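 further: 0% = median of neutral control wells and 100% = median of positive control wells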
RAD54 branch: inhibitors of human RAD54 branch migration, primary screen, biochemical, fluorescence, single point | DNA repair and recombination protein RAD54-like (Homo sapiens), Q92698 | inhibition, % at 10.4 µM | hit rate 0.14% among 360,000 | RAD54 Holliday junction branch migration, FAM/BHQ fluorescence;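 active means mean normalized replicate activity at least 40 and at least half of replicates scoring 40 or more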;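 further: 0% = median of neutral control wells and 100% = median of positive control wells; inhibitors cause a drop in the FAM fluorescence signal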
MLL AF4-AF9 inh: inhibitors of AF4 peptide binding to AF9, primary screen, biochemical, AlphaScreen, biotin-AF4 peptide, FLAG-AF9, single point; Protein AF-9 (Homo sapiens), P42568; inhibition, % at 10 µM; hit rate 0.47% among 350,000;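 active means every replicate reaching a set inhibition limit, whatever the replicate mean, cut at about 25% in these data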;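 further: 0% = plate neutral control median and 100% = total signal loss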
Target sequence (P42568 whole entry, looked up): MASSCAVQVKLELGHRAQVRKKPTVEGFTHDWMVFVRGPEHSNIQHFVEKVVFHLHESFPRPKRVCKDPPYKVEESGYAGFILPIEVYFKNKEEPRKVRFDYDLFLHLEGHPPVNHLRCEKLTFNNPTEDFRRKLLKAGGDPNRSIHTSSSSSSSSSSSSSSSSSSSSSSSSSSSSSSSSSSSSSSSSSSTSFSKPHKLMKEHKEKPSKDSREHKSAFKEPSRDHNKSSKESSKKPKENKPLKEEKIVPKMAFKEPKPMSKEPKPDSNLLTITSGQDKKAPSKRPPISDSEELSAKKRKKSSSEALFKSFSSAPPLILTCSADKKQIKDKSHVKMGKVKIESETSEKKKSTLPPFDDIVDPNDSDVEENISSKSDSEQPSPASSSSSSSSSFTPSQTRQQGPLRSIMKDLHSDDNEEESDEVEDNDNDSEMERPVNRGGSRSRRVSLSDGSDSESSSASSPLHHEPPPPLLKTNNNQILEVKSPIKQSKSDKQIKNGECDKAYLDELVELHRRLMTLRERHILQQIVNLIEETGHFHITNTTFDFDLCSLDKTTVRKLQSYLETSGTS
GSIS activator: GLuc luminescence reporter in INS-1E cells, primary screen for activators of glucose-dependent secretion of insulin; INS-1E GLuc reporter insulin secretion, 2-3 h; activation, % at 16.6 µM; hit rate 0.61% among 370,000;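 active means lowest replicate activation of at least 40%, so every replicate reaches that level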;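 further: 0% = median of neutral control wells and 100% = median of IBMX positive control wells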
dFosB act: activators of delta FosB homodimer, primary screen, biochemical, fluorescence polarization, TAMRA-CDK5 oligo, single point. purified delta FosB; percent of positive-control signal above neutral wells. activation, % at 25 µM. hit rate 0.99% among 340,000. AID 493131, 2011;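 active means mean activation above about 17%, with every replicate also reaching it, limit read from the data, passing the limit was not always enough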
RAD52 anneal inh: RAD52 DNA annealing inhibitors, primary screen, biochemical, FRET, single point, set 2; hit rate 0.46% among 360,000; inhibition, % at 18.7 µM; recombinant RAD52 DNA annealing, FRET fluorescence; DNA repair protein RAD52 homolog (Homo sapiens), P43351;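 active means every replicate showing at least 50% inhibition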
An asterisk follows results filed as active.

CCOC(=O)Cc1sc(N)nc1C was read as DENV2 CPE rescue 41*, RAD54 branch -10, MLL AF4-AF9 inh 0, GSIS activator 2, dFosB act -6 and RAD52 anneal inh -21.
Screening CCN1CCN(C(c2ccc(C(F)(F)F)cc2)c2ccc3cccnc3c2O)CC1 (stereo not drawn) returned DENV2 CPE rescue -2, RAD54 branch 10, MLL AF4-AF9 inh 85*, GSIS activator -31, dFosB act 6 and RAD52 anneal inh 3.
`Cc1noc(C)c1NC(=O)N(C)C[C@@H]1Oc2ccc(N(C)C)cc2CC(=O)N([C@H](C)CO)C[C@H]1C` gave DENV2 CPE rescue -9, RAD54 branch 8, MLL AF4-AF9 inh -2, GSIS activator 1 and RAD52 anneal inh 10.
O=C1C2(CCCC13COC(c1ccc(O)cc1)OC3)COC(c1ccc(O)cc1)OC2 (stereo not drawn) was read as DENV2 CPE rescue 28*, MLL AF4-AF9 inh 0, GSIS activator 14 and RAD52 anneal inh -6.
For C[C@@H]1CCCCO[C@@H](CN(C)S(=O)(=O)c2cccs2)[C@H](C)CN([C@@H](C)CO)C(=O)c2cc(NS(=O)(=O)c3cn(C)cn3)ccc2O1 the results were DENV2 CPE rescue -3, RAD54 branch 2, MLL AF4-AF9 inh -3, GSIS activator 13 and RAD52 anneal inh 84*.
`CC(C)C[C@H](NC(=O)c1nc[nH]c1C(=O)NC1CCN(C(=O)OC(C)(C)C)CC1)C(=O)OCc1ccccc1` gave DENV2 CPE rescue 6, RAD54 branch -2, MLL AF4-AF9 inh 9, GSIS activator 1, dFosB act 7 and RAD52 anneal inh -18.
Screening CN1C(=O)c2cc(NC(=O)c3cccc(F)c3)ccc2OC[C@H]2O[C@H](CC(=O)NC3CCC3)CC[C@@H]21 returned DENV2 CPE rescue inconclusive, RAD54 branch 0 and GSIS activator -8.
`CC(C)(C)OC(=O)NCc1ccc(CNC(=O)c2nc[nH]c2C(=O)N2CCc3ccccc3C2)cc1` gave DENV2 CPE rescue 60*, RAD54 branch 0, MLL AF4-AF9 inh 3, GSIS activator -21, dFosB act 2 and RAD52 anneal inh -15.
`Cc1ccc(S(=O)(=O)N[C@@H]2CC[C@@H](CCNC(=O)CN3CCOCC3)O[C@H]2CO)cc1` gave DENV2 CPE rescue 26*, RAD54 branch 4, MLL AF4-AF9 inh 0, GSIS activator 8 and RAD52 anneal inh -10.
For C[C@@H]1CN([C@@H](C)CO)C(=O)c2cc(C#CC3CCCCC3)cnc2O[C@H]1CN(C)C the results were GSIS activator -3.
`C[C@H](CO)N1C[C@H](C)[C@H](CN(C)CC2CC2)Oc2cc(C#Cc3cccnc3)ccc2S1(=O)=O` gave GSIS activator -12.
COc1ccccc1NC(=O)C(C)OC(=O)C1CCN(S(=O)(=O)c2ccccc2C(F)(F)F)CC1 (stereo not drawn) was read as DENV2 CPE rescue 54*, RAD54 branch 0, MLL AF4-AF9 inh -2, dFosB act -21 and RAD52 anneal inh -4.
Screening CN(C)c1ccc(C(CNS(=O)(=O)c2ccc3ccccc3c2)c2c[nH]c3ccccc23)cc1 (stereo not drawn) returned GSIS activator -35 and dFosB act -10.
Screening CCCC#Cc1ccc([C@@H]2[C@H](CO)N3C(=O)CN(C(=O)Nc4cccc(F)c4)C[C@@H]23)cc1 returned DENV2 CPE rescue 1, MLL AF4-AF9 inh -1, GSIS activator -23 and RAD52 anneal inh 11.
